{"source": "the supplement of paper PMC3150612", "key": {"Drosophila melanogaster [1]": {"tested_on": "Drosophila melanogaster", "test": "olfactory response index (dipstick assay) (fraction of flies (RI; 1 aversion, 0.5 indifferent, 0 attraction)); higher = stronger aversion to the odorant", "details": "odorant concentration: 1% v/v, male"}, "Drosophila melanogaster [2]": {"tested_on": "Drosophila melanogaster", "test": "olfactory response index (dipstick assay) (fraction of flies (RI; 1 aversion, 0.5 indifferent, 0 attraction)); higher = stronger aversion to the odorant", "details": "odorant concentration: 1% v/v, female"}, "[3]": {"details": "genotype (tubulin-GAL4 x UAS-RNAi line; control = progenitor): A5"}, "[4]": {"details": "genotype (tubulin-GAL4 x UAS-RNAi line; control = progenitor): control"}, "[5]": {"details": "genotype (tubulin-GAL4 x UAS-RNAi line; control = progenitor): obp 18a"}, "[6]": {"details": "genotype (tubulin-GAL4 x UAS-RNAi line; control = progenitor): obp 22a"}, "[7]": {"details": "genotype (tubulin-GAL4 x UAS-RNAi line; control = progenitor): obp 28a"}, "[8]": {"details": "genotype (tubulin-GAL4 x UAS-RNAi line; control = progenitor): obp 56a"}, "[9]": {"details": "genotype (tubulin-GAL4 x UAS-RNAi line; control = progenitor): obp 56c"}, "[10]": {"details": "genotype (tubulin-GAL4 x UAS-RNAi line; control = progenitor): obp 56f"}, "[11]": {"details": "genotype (tubulin-GAL4 x UAS-RNAi line; control = progenitor): obp 57a"}, "[12]": {"details": "genotype (tubulin-GAL4 x UAS-RNAi line; control = progenitor): obp 57b"}, "[13]": {"details": "genotype (tubulin-GAL4 x UAS-RNAi line; control = progenitor): obp 58c"}, "[14]": {"details": "genotype (tubulin-GAL4 x UAS-RNAi line; control = progenitor): obp 59a"}, "[15]": {"details": "genotype (tubulin-GAL4 x UAS-RNAi line; control = progenitor): obp 83a"}, "[16]": {"details": "genotype (tubulin-GAL4 x UAS-RNAi line; control = progenitor): obp 83c"}, "[17]": {"details": "genotype (tubulin-GAL4 x UAS-RNAi line; control = progenitor): obp 93a"}, "[18]": {"details": "genotype (tubulin-GAL4 x UAS-RNAi line; control = progenitor): obp 99b"}, "[19]": {"details": "genotype (tubulin-GAL4 x UAS-RNAi line; control = progenitor): obp 56h"}}, "note": "± gives the standard deviation of the averaged measurements.", "data": [{"compound": "O=Cc1ccccc1", "note": "[benzaldehyde]", "values": [{"measurement": "olfactory response index", "setting": "Drosophila melanogaster [1]; [3]", "value": "0.725 ± 0.049"}, {"measurement": "olfactory response index", "setting": "Drosophila melanogaster [1]; [4]", "value": "0.83 ± 0.13"}, {"measurement": "olfactory response index", "setting": "Drosophila melanogaster [1]; [5]", "value": "0.53 ± 0.1"}, {"measurement": "olfactory response index", "setting": "Drosophila melanogaster [1]; [6]", "value": "0.467 ± 0.074"}, {"measurement": "olfactory response index", "setting": "Drosophila melanogaster [1]; [7]", "value": "0.621 ± 0.14"}, {"measurement": "olfactory response index", "setting": "Drosophila melanogaster [1]; [8]", "value": "0.418 ± 0.068"}, {"measurement": "olfactory response index", "setting": "Drosophila melanogaster [1]; [9]", "value": "0.522 ± 0.14"}, {"measurement": "olfactory response index", "setting": "Drosophila melanogaster [1]; [10]", "value": "0.656 ± 0.11"}, {"measurement": "olfactory response index", "setting": "Drosophila melanogaster [1]; [11]", "value": "0.547 ± 0.17"}, {"measurement": "olfactory response index", "setting": "Drosophila melanogaster [1]; [12]", "value": "0.636 ± 0.024"}, {"measurement": "olfactory response index", "setting": "Drosophila melanogaster [1]; [13]", "value": "0.702 ± 0.035"}, {"measurement": "olfactory response index", "setting": "Drosophila melanogaster [1]; [14]", "value": "0.739 ± 0.0092"}, {"measurement": "olfactory response index", "setting": "Drosophila melanogaster [1]; [15]", "value": "0.591 ± 0.15"}, {"measurement": "olfactory response index", "setting": "Drosophila melanogaster [1]; [16]", "value": "0.557 ± 0.023"}, {"measurement": "olfactory response index", "setting": "Drosophila melanogaster [1]; [17]", "value": "0.537 ± 0.042"}, {"measurement": "olfactory response index", "setting": "Drosophila melanogaster [1]; [18]", "value": "0.299 ± 0.13"}, {"measurement": "olfactory response index", "setting": "Drosophila melanogaster [1]; [19]", "value": "0.555 ± 0.12"}, {"measurement": "olfactory response index", "setting": "Drosophila melanogaster [2]; [3]", "value": "0.8108 ± 0.005"}, {"measurement": "olfactory response index", "setting": "Drosophila melanogaster [2]; [4]", "value": "0.694 ± 0.053"}, {"measurement": "olfactory response index", "setting": "Drosophila melanogaster [2]; [5]", "value": "0.534 ± 0.029"}, {"measurement": "olfactory response index", "setting": "Drosophila melanogaster [2]; [6]", "value": "0.708 ± 0.24"}, {"measurement": "olfactory response index", "setting": "Drosophila melanogaster [2]; [7]", "value": "0.757 ± 0.076"}, {"measurement": "olfactory response index", "setting": "Drosophila melanogaster [2]; [8]", "value": "0.683 ± 0.17"}, {"measurement": "olfactory response index", "setting": "Drosophila melanogaster [2]; [9]", "value": "0.645 ± 0.031"}, {"measurement": "olfactory response index", "setting": "Drosophila melanogaster [2]; [10]", "value": "0.75 ± 0.058"}, {"measurement": "olfactory response index", "setting": "Drosophila melanogaster [2]; [11]", "value": "0.839 ± 0.059"}, {"measurement": "olfactory response index", "setting": "Drosophila melanogaster [2]; [12]", "value": "0.748 ± 0.087"}, {"measurement": "olfactory response index", "setting": "Drosophila melanogaster [2]; genotype (tubulin-GAL4 x UAS-RNAi line; control = progenitor): obp 58b", "value": "0.753 ± 0.048"}, {"measurement": "olfactory response index", "setting": "Drosophila melanogaster [2]; [13]", "value": "0.795 ± 0.051"}, {"measurement": "olfactory response index", "setting": "Drosophila melanogaster [2]; [14]", "value": "0.863 ± 0.051"}, {"measurement": "olfactory response index", "setting": "Drosophila melanogaster [2]; [15]", "value": "0.663 ± 0.16"}, {"measurement": "olfactory response index", "setting": "Drosophila melanogaster [2]; [16]", "value": "0.797 ± 0.16"}, {"measurement": "olfactory response index", "setting": "Drosophila melanogaster [2]; [17]", "value": "0.738 ± 0.11"}, {"measurement": "olfactory response index", "setting": "Drosophila melanogaster [2]; [18]", "value": "0.379 ± 0.16"}, {"measurement": "olfactory response index", "setting": "Drosophila melanogaster [2]; [19]", "value": "0.726 ± 0.091"}]}]}
